Molecules are shown by their SMILES. The whole screen tested about 360,000 compounds, of which about 17,000 (4.7%) were called active. Inconclusive results (about 5%) are left out. The sample holds actives, similar compounds and a random draw of the others, so the mix is not that of the screen. Cut-off read from the data, not from the text of the source: active = activity change below about -50%; inconclusive = mostly about -30% to -49%; inactive = weaker than that. Where a SMILES comes first, the peptide text is derived from it. The star is where a group is joined. Bz = O=C(c1ccccc1)*
% is set by controls: 0 for no effect and ±100 for the full control effect.

The nature of this assay: qHTS for Inhibitors of Inflammasome Signaling: IL-1-beta AlphaLISA Primary Screen. To be noted: THP-1 LPS/ATP IL-1B secretion, 16 h; at 57.5 µM, stronger effect = lower value. A digest of the protocol: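 THP-1 cells pretreated 1 hr with compounds (up to 57.5 uM final), then stimulated with LPS (250 ng/mL final) plus ATP (1.25 mM final); secreted IL-1B measured by AlphaLISA after 16 hr, decreased signal indicating inhibition.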
(In general: In qHTS, concentration-response curves come from the screen itself.)
For the molecule `COc1ccc(OCc2cc(C(=O)N3CCCC3)no2)c2ccccc12`, the activity change was 0% (inactive).
`CCCc1nn2c(=O)cc(CSCC(=O)Nc3cccc(C)c3)nc2s1`: the activity change was 19.5% (inactive).
As for `CCN(CC)C(=O)C1=C(C)N(Cc2ccccc2)C(=O)C(CC(=O)NC(c2ccccc2)c2ccccc2)C1` (stereo unspecified), the activity change was -15.6% (inactive).
On to `CN(c1ccc(O)cc1)c1nc(-c2cccnc2)cs1`, for which the activity change is 40.3% (inactive).
Consider `Cc1noc(C)c1/C=N/Nc1ccc2ccccc2n1`, for which the activity change was -70.6% (active).
In the case of `Cc1cccc(CN2CCC(CNC(=O)Nc3ccc(F)c(Cl)c3)CC2)c1`, the activity change is -107% (active).
The figure for `CCCCN1C(=O)C(CC(=O)NCc2cccs2)CC(C(=O)N2CCCCCC2)=C1C` (stereo unspecified) is 7% (inactive); for `O=C(COc1ccc(S(=O)(=O)N2CCCC2)cc1[N+](=O)[O-])N1CCCCC1` it is 10.9% (inactive).
With `COC(=O)c1c(NC(=O)CN2C(=O)NC(CCc3ccccc3)C2=O)sc2c1CCCCC2` (stereo unspecified), the activity change is -15.4% (inactive).
Turning to `Cc1cc(Nc2ccc(N3CCOCC3)cc2)c2cccc(C)c2n1`, the activity change is -91.7% (active).
Turning to `CC(=O)c1c(N2CCOCC2)nc(=S)n(-c2cc(C)ccc2C)c1C`, the activity change is -14.3% (inactive).
As to `CSc1cccc(NC(=S)N(C(C)C)C(C)c2ccccn2)c1` (stereo unspecified), the activity change is -98.3% (active).
Regarding `Cc1ccc(C(=O)Nc2ccccc2-c2ccccc2)cc1S(=O)(=O)Nc1ccccc1`, the activity change was -69.2% (active).
In the case of `COc1cc([C@H](Cc2ccccc2)NC(C)=O)oc(=O)c1`, the activity change is 22.9% (inactive).
With `COc1cccc(OCc2cc(C(=O)N3CCN(C(=O)c4ccco4)CC3)no2)c1`, the activity change was 6.56% (inactive).
The same measure for `CC1CN(Cc2ccco2)C(=S)N(c2ccccc2)C1=O` (stereo unspecified): 3.29% (inactive).
As to `COC(=O)[C@@]1(Cc2ccc(OC)cc2)[C@H]2c3cc(C(=O)N4CCCC4)n(Cc4ccc(OC(F)(F)F)cc4)c3C[C@H]2CN1C(=O)c1ccccc1`, the activity change was 0% (inactive).
The figure for `CCc1ccc(-c2nn(-c3ccccc3)cc2CSC(=N)N)cc1` is -102% (active); for `CC1(C(=O)NCc2ccc3c(c2)OCO3)CCN1C(=O)Cc1cccc2ccccc12` (stereo unspecified) it is -20.8% (inactive); for `Cc1ccc(S(=O)(=O)N2CCC(=O)N([C@H](COCc3ccccc3)C(C)C)CC2)cc1` it is 29.8% (inactive).
As to `N#CCc1c[nH]c2ccc([N+](=O)[O-])cc12`, the activity change was -1.78% (inactive).
Regarding `CN1C(=O)/C(=C/c2ccco2)SC1=Nc1cccc(C(=O)O)c1`, the activity change was 18.8% (inactive).
`CCOc1ccc(CC(=O)NC2CCN(Cc3ccccc3)CC2)cc1`: the activity change is 0% (inactive).
With `Cc1cc(C)n2c(NCc3ccccc3)c(CC(C)C)nc2n1`, the activity change is 19.1% (inactive).
In the case of `CNc1ccc(SC#N)cc1`, the activity change is -70.1% (active).
Regarding `Cc1nc(-c2ccccc2)sc1C(=O)/C=C/N(C)C`, the activity change is -11.9% (inactive).
The figure for `CC(C)c1ccc(S(=O)(=O)N2CCN(C(=O)c3ccc(N4CCCC4)c([N+](=O)[O-])c3)CC2)cc1` is -52% (active).
The same measure for `COc1ccccc1CNC(=O)C1CCN(S(=O)(=O)c2ccc3c(c2)CC(C)N3C(=O)C2CC2)CC1` (stereo unspecified): -26% (inactive); for `COc1cccc(-n2cc3c(c2-c2ccccc2)c(=O)n(C)c(=O)n3C)c1`: 18.5% (inactive).
Regarding `Cc1nn(C(C)C(=O)NCCC2=CCCCC2)c(=O)c2nn(-c3ccccc3)c(C)c12` (stereo unspecified), the activity change was 14.5% (inactive).
As for `CC1C(=O)Nc2ccccc2N1C(=O)c1ccc(F)cc1F` (stereo unspecified), the activity change is 10.1% (inactive).
As to `O=C(COc1ccc(Br)cc1F)NC1CCN(Cc2ccccc2)CC1`, the activity change was -25.9% (inactive).
`Cc1ccc(-c2ccc(/C=N/NC(=O)CN3CCOCC3)o2)cc1[N+](=O)[O-]`: the activity change was -11% (inactive).
Consider `CCn1cc(CN2CCC(n3nccc3NC(=O)CCCc3ccccc3)CC2)c(C)n1`, for which the activity change is 40% (inactive).
With `CCCOc1ccc(-c2c(C(=O)N/N=C/c3ccco3)nnn2-c2nonc2N)cc1`, the activity change is 92.5% (inactive).
The figure for `COc1ccc(C(=O)OCC(=O)NCCCc2ccccc2)cc1OC` is 19% (inactive); for `NS(=O)(=O)c1ccc(CNC(=O)c2cc(S(=O)(=O)N3CCOCC3)ccc2N2CCCC2)cc1` it is -15.8% (inactive).
In the case of `NS(=O)(=O)c1ccc(CNC(=O)c2cnccn2)cc1`, the activity change was 2.67% (inactive).
On to `CN(C)C(=O)CCc1ccc2c3c([nH]c2c1)[C@]1(CCc2ccccc2)[C@@H](C(=O)N2CCCCC2)C[C@H](CC(=O)NCCC2=CCCCC2)C(=O)N1CC3`, for which the activity change was -14.8% (inactive).
As for `COc1ccc(C(C(=O)NC2CCCCC2)N(C(=O)c2snc(C(N)=O)c2N)c2ccccc2OC)cc1` (stereo unspecified), the activity change was -4.36% (inactive).
On to `CC(=O)c1ccc2c(c1)OCCOCCOc1ccc(C(C)=O)cc1OCCOCCO2`, for which the activity change was 0% (inactive).
Take `COc1ccc(Br)cc1CN(C)C(=O)C1CC(=O)N(C2CCCC2)C1` (stereo unspecified): the activity change is -16.8% (inactive).
Regarding `CCC(C(=O)NCc1ccccc1)n1c(Cc2cc(F)cc(F)c2)nc2ccccc21` (stereo unspecified), the activity change was -4.41% (inactive).
The figure for `CN(CC(=O)O)C(=O)c1ccccc1` is 19.1% (inactive).
The same measure for `O=C1NC[C@H](CCCCN2C[C@H](Cc3ccc(O)cc3)N(CCc3ccccc3)C(=O)C2=O)N(CCc2ccccc2)C1=O`: 4.59% (inactive); for `O=C(NCC1CCCO1)c1cc2c([nH]c3ccccc32)c(-c2ccc(F)cc2)n1` (stereo unspecified): -10.2% (inactive); for `Nc1c(C(=O)c2cccs2)sc2nsc(SCCN3CCCCC3)c12`: -95.7% (active).
As to `Cc1c(C(=O)NCC(c2ccco2)N2CCCC2)oc2ccc(Cl)cc12` (stereo unspecified), the activity change was -25.2% (inactive).
In the case of `O=C(CN1C(=O)NC2(CCc3ccccc32)C1=O)NC1CCCCC1` (stereo unspecified), the activity change was -10.5% (inactive).
Take `Cc1ccnc(NC(=O)c2ccc(Cl)c([N+](=O)[O-])c2)c1`: the activity change was -78.4% (active).
Regarding `O=C1OCCOC2CCCc3oc(-c4ccccc4)c1c32` (stereo unspecified), the activity change is 10.6% (inactive).
The same measure for `C(=N\Nc1ccc2ccccc2n1)/c1ccc2c(c1)OCO2`: -9.79% (inactive); for `O=C(NCc1ccccc1)C1=C[C@@H](c2ccc(C(F)(F)F)cc2)C[C@@H](OCc2ccc(CO)cc2)O1`: -53.9% (active).
Take `C=CC[n+]1c(-c2ccc(C)cc2)csc1NNC(=O)Nc1ccccc1`: the activity change was -79.2% (active).
Consider `O=C(C1=C[C@H](C2CC2)C[C@H](OCc2ccc(CO)cc2)O1)N1CCN(Cc2ccccc2)CC1`, for which the activity change was -22.6% (inactive).
For the molecule `O=C(NC(Cc1ccccc1)C(=O)N1CCCC1C(=O)O)c1ccccc1` (stereo not drawn) (Bz-Phe-Pro-OH; configuration not given here), the activity change is 6.95% (inactive).
On to `CCN1C(=O)N[C@@H](c2ccccc2)C(C(=O)OC)=C1C`, for which the activity change was 15% (inactive).
`COc1ccc2c(c1)C(=O)Nc1cc(Cl)ccc1N2`: the activity change was -52.1% (active).
The same measure for `CCCC(=O)Nc1nc2ccc(NC(=O)c3c(F)c(F)c(OC)c(F)c3F)cc2s1`: 11.7% (inactive); for `CSCCC(NC(=O)C1CCC(C)CC1)C(=O)NCc1ccco1` (stereo unspecified): -25.5% (inactive); for `Cc1ccc(-c2c(N)nc3ncccn23)cc1`: 7.85% (inactive).
The same measure for `COc1ccc(CCOC2OC(CO)C(OC(=O)/C=C/c3ccc(O)c(OC)c3)C(O[C@H]3O[C@@H](C)[C@H](O)[C@@H](O)[C@H]3O)C2O)cc1O` (stereo partly specified): 12.4% (inactive); for `COc1ccc(C(=O)C2CCCN(Cc3ccc4nonc4c3)C2)c(C)c1` (stereo unspecified): -3.49% (inactive); for `COc1ccc(NC2CCCN(C(=O)c3ccccc3-c3ncc[nH]3)C2)cc1` (stereo unspecified): 20.4% (inactive).
`CCOc1ccc(CN2CCCN(C)CC2)cc1`: the activity change is 14.6% (inactive).
As to `COc1ccc(NC(=O)c2sc(=O)n(Cc3ccc(S(=O)(=O)N(C)C)cc3)c2C)cc1`, the activity change is 6.5% (inactive).
`COC(=O)[C@@]12C[C@@H](CC(=O)N3CCC(c4ccccc4)CC3)C(=O)N(Cc3ccccc3)C1=CCC(C)(C)C2`: the activity change is -70.2% (active).
The figure for `O=C(O)c1ccc([N+](=O)[O-])cc1Sc1ccsc1` is 4.28% (inactive); for `O=C(COC(=O)/C=C/c1ccc(Cl)cc1)NC1CCS(=O)(=O)C1` (stereo unspecified) it is 1.68% (inactive).
Turning to `COc1ccc(/C=N/NC(=O)CNC(=O)c2ccc(S(=O)(=O)N3CCCC3)cc2)c(OC)c1`, the activity change was 16.6% (inactive).
In the case of `COc1ccc(-c2nn(-c3ccccc3)cc2CN2CCCO2)c(F)c1`, the activity change is -28.9% (inactive).
As to `CC1CCN(C2=NC(=O)/C(=C/c3cn[nH]c3-c3ccccc3)S2)CC1`, the activity change is -59.2% (active).
On to `COCOCCn1cc(CN2CCS(=O)(=O)N(Cc3ccc(-c4cccc(N(C)C)c4)cc3)C(CC(C)C)C2=O)nn1` (stereo unspecified), for which the activity change is -1.55% (inactive).
Turning to `COc1cc2c(cc1OC)CN(C(C)C(=O)Nc1cccc(S(=O)(=O)N3CCOCC3)c1)CC2` (stereo unspecified), the activity change was -4.78% (inactive).
The figure for `Cc1cc(C=O)c(C)n1-c1ccc(NC2CCCCC2)c([N+](=O)[O-])c1` is -93.9% (active); for `CCC(C(=O)NCc1cccnc1)n1nc(C)c2sc3ccccc3c2c1=O` (stereo unspecified) it is -16.1% (inactive).
The same measure for `O=S(=O)(O)c1cc2onnc2c2ccccc12`: 0% (inactive); for `CC(C)(C)c1ccc(/C=C/C(=O)Nc2ncccn2)cc1`: 0% (inactive).
Regarding `O=C(NCC1CCCO1)c1ccc2ccccc2n1` (stereo unspecified), the activity change was 3.35% (inactive).
With `O=C(NC1CCCCC1)c1ccc(CNc2c(N3CCOCC3)c(=O)c2=O)cc1`, the activity change was -13.2% (inactive).
Consider `Oc1cccc(C2c3[nH]c4ccccc4c3CCN2Cc2cnn(-c3ccccc3)c2)c1` (stereo unspecified), for which the activity change is -64% (active).
`CC(C)(C)Cc1c(C2CCCCC2)nc2ccc(Br)cn12`: the activity change was 28.2% (inactive).
For the molecule `CC(=O)N1CCN(S(=O)(=O)c2c(F)cc(F)c(Cl)c2F)CC1`, the activity change is -92.4% (active).
In the case of `COc1ccc(OCC(=O)Nc2ccc(N3CCC(C)CC3)cc2)cc1`, the activity change is 2.27% (inactive).
Consider `O=C(N[C@H]1CC[C@H](CC(=O)N2CCCCC2)O[C@@H]1CO)c1cccc(F)c1`, for which the activity change was 34.1% (inactive).
The figure for `O=C(CSc1ccccc1)Nc1ccc(C(=O)Nc2cccc(O)c2)cc1` is 3.28% (inactive); for `CC(=O)Oc1ccc(Cn2c(C)c(C(=O)NCc3ccc(C#N)cc3)sc2=O)cc1` it is 8.83% (inactive).
The figure for `N#Cc1ccc(-c2ccc(Cl)cc2)nc1Oc1ccc(F)cc1` is 30% (inactive).
Consider `O=C(COC(=O)CCc1c[nH]c2ccccc12)Nc1cccc(Cl)c1`, for which the activity change is 8.98% (inactive).
With `CC(C(=O)Nc1ccc(O)c(C(=O)O)c1)N1C(=O)/C(=C/c2cccs2)SC1=S` (stereo unspecified), the activity change is 3.56% (inactive).
For `CCCCSc1nc2c(c(=O)n1CC)SC(C)C2` (stereo unspecified), the activity change was 25.4% (inactive).
The same measure for `COc1ccccc1OCc1ccc(C(=O)N2CCN(C)CC2)o1`: 10.8% (inactive); for `NC(=O)C1(Nc2ccc(-c3ccccc3)cc2)CCCC1`: 3.69% (inactive); for `Cc1ccc(N=C2NC(=O)/C(=C/C=C/c3ccco3)S2)cc1C`: -91.3% (active).
On to `O=C(O)CCn1cc(/C=C/C(=O)c2ccc(Cl)cc2)c(-c2cccc(Br)c2)n1`, for which the activity change was -96.6% (active).
Regarding `COC(=O)CC(CC(=O)OC)n1cccc1`, the activity change was 4.98% (inactive).

Values taken from PubChem BioAssay AID743279 (National Center for Advancing Translational Sciences (NCATS), 2014).
